Laboratory results as given in the supplement of paper PMC12632987.
Over roughly 2,300 sequences, “median log2 fold change of GCK-ALFA target abundance (FLAG IP / Myc IP barcode read proportion)” has its median near 0.095; the lowest 2% begin near -0.47. The sample holds the lowest values, similar sequences and a random draw of the others, so the mix is not that of the screen.

B1: LC3A_3_1549 (protein)
chain: MEELLEETLKRLKEAGASEEVIEAVRKALQALIDRGYEEALKEFAREVEELIGLPDEILLDFAEEVLRAIEEEDLNEEELIERIKEIATIAKNEGEIIEL
B2: LC3A_28_855 (protein)
chain: SETRKSIEEAREELEKAREAKEPAVITVTVTSDVTEEEVEEVIELIKEAAEASKEVPDLTLIIDFEGEIDPEHLNRITDAADEAIKKNPKLNVIFALDEE
B3: LC3A_147_414 (protein)
chain: TVVEIDILVKSKEAVEKIKERMKEIVKELKAKGYKVKLEIKVEEVEPGVYLVDITIEIEAETKEDAEAAANFVLDKIDEMEEELKDEILGSLISVEIEEK
B4: LC3A_127_214 (protein)
chain: EKEKLIKELLELIRKAQELLAKPDYDLEEIRKLLEEAIKVAKELLKLDERFKPVLEDLESALKLVDQMENLSPAEQEEARERVSMLLDGAEIELLSLELK
B5: LC3A_147_517 (protein)
chain: YLVEVEIDMLLKNSKELAEEIAKEIEERLKEKGYKVEVELEFEEDEDGTIFADITIKVEAETLEEAKEVANEILDIIDELLEKNKDKILGALISVSITKK
B6: LC3A_147_516 (protein)
chain: YKVTVEIDLLLKNSKELAEEMAEEIKEYLESKGYEVEVELEFEEDEDGTIFAKITITVKAETKEEAEKVANEVLEKIDELLEKYKDKILGALISVSIEEE
B7: LC3A_132_295 (protein)
chain: MEEKAEKYLKELKALIAAAKANIDDDAKVTALLKEIEAKIEEAEKELTPEEVAKVFEEVADELWALSQVFDAAGKEQLALEADGLAIEAASLALRAKEKI
B8: LC3A_45_1925 (protein)
chain: MWEATLDVLVPRELAEKAYATAKELMAELEAEHGPDLRVDWATLDESYAASKDEEDVYLEIRIYHPDEQVALDAADRLEDELNAALGGKASSIISLKKLP
B9: LC3A_free_8_2533 (protein)
chain: KREEFVNKALELLDEFEEEIRKKAKELGLDELDILDLELLIGSLKIEVVELRDKPMEEILKTIEEGLEEIIEEAKELSEELAEKVEELAEEILEELKEMM
B10: LC3A_147_503 (protein)
chain: YLLKVDIDIIVKNAEEEVKKMVEEIEEELKKKGFEVKVKINIEQLDENTTYISINIEVKAKTKEEAEEAANYIIDKFDKYLEENKDKILGALISVEIEKE
B11: LC3A_28_660 (protein)
chain: SATREAADAAIAAARAAAARGEPAVITLTVTGDATPEDIDYVLAALEEIAAILAPIPGSAIVIDLEAGVDPEHRQRIIDKAEELEKRYPNVTVIIAEEEE
B12: LC3A_3_1416 (protein)
chain: MEEAKKKALEALKKAGHSEETLKALNELVDLLEARGAEEEAKEVLELVLENKDISSELLLEVLNEAIELLTVKKLSPEEVIKELKEELRIARNEEEIIEL
B13: LC3A_3_1375 (protein)
chain: SEELIEETLAYLREKGKSEETLEAVRRAMEALAEKGYEEALKTFAELLKEMEDLPDEILLDFAEDVLEAVENEDLNEEELIEFIKEEARVARSEGEIIEL
B14: LC3A_free_8_2497 (protein)
chain: SRQEIVDRLLELIDELEEELEEKAKELGLSELDILDITLELGSLKAEIISNSDEPLEVIREELEEGLEEIIELTEELSEELEELAEEGAEKILEELEELE
B15: LC3A_28_1014 (protein)
chain: SHMEERVAALIAEIEAALAKGEYVVATLTITPEDSLEEVKAAMERVGKAALEAAKKGIVDVVVDLEKGVSQEKLDAVMEAADELEKKAPKLNVVIALEEE
B16: LC3A_free_0_2106 (protein)
chain: MTVVGEVLAITEKALTPEQLKKVKEEMEKIAKELEEEYGMKVEVTVKEVDGRTVFTLKFSKEGLSIEEAIEIVDEVADKLEEKLKELGADVTIYTSVYEE
B17: LC3A_17_542 (protein)
chain: MEEIKKELEELLKKLEKLVEKLAEYDPEKAKKLKKKLEEAKKLIKAGKLKEAAELLAEAAREAAEAWEELEPEYGTEASVYAMEASGLELEAIGILLKLD
B18: LC3A_17_544 (protein)
chain: MEELKKELEKLLKKLEELVKELEKYDPEKAKKLKKQLEEAKKLIKAGKLREAAELLAKAAREAADAFEKLEPKYGTKASVLAMEASGLELEAIRILLKLE
B19: LC3A_28_1074 (protein)
chain: SAVEEENEKILKEAKEAKEKGEPAVITIKIDESDTDEDIEKKLETIREVAEILKDVEGAAIIIDLEGEKALSRLDEVADLADELEEKYPNLTVIIALDDE

biological target: MAP1LC3A, Q9H492; test: median log2 fold change of GCK-ALFA target abundance (FLAG IP / Myc IP barcode read proportion) (log2 ratio); each designed protein is fused to an ALFA-tag nanobody in HEK293 cells to bring the named protein to FLAG-tagged glucokinase (GCK); Myc marks an untargeted standard; higher = target protein stabilised (more abundant); conditions: target protein: 3xFLAG-MCP-GCK-ALFA reporter; HEK293 landing pad (RPLP)
Method: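 LABEL-seq trans screen in HEK293 landing-pad cells. Each de novo designed 100-aa effector handle, binding the indicated effector (E3 ligase, DUB or autophagy protein), is fused to a constant NbALFA target handle and induced with 2 ug/mL doxycycline. A FLAG-MCP-GCK-ALFA target and a Myc-MCP standard reporter were transfected, and after 48 h circRNA barcodes were recovered by anti-FLAG and anti-Myc IP and sequenced. The value is the median across barcodes (at least 3 per design) of log2(FLAG/Myc read-proportion ratio), with the two transfection replicates pooled. Negative values mean degradation and positive values mean stabilisation of the target.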

| Binder | median log2 fold change |
| --- | --- |
| B1 | 0.258 |
| B2 | 0.127 |
| B3 | -0.515 |
| B4 | 0.409 |
| B5 | -0.778 |
| B6 | -0.0638 |
| B7 | 0.0471 |
| B8 | -0.101 |
| B9 | -0.133 |
| B10 | -0.665 |
| B11 | 0.104 |
| B12 | 0.297 |
| B13 | 0.306 |
| B14 | -0.679 |
| B15 | -0.297 |
| B16 | -0.0524 |
| B17 | -0.71 |
| B18 | 0.0592 |
| B19 | 0.0473 |
